We go through 62 compounds from PubChem BioAssay AID2156 (Johns Hopkins Ion Channel Center, 2009).

Among all 310,000 compounds or so, about 3,400 (1.1%) were called active. For the sample, actives were picked, then their nearest neighbours and some compounds at random. Unmarked numbers belong to inactive results.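 Rule for the calls: active = fluorescence ratio B-score at most minus 3 library SDs, with starting brightness B-score within 2 library SDs (cut at about -5.5 in these data); inactive = the rest, inconclusive results apart.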

Chain of Potassium voltage-gated channel subfamily KQT member 2 (Rattus norvegicus) (O88943 whole entry, looked up): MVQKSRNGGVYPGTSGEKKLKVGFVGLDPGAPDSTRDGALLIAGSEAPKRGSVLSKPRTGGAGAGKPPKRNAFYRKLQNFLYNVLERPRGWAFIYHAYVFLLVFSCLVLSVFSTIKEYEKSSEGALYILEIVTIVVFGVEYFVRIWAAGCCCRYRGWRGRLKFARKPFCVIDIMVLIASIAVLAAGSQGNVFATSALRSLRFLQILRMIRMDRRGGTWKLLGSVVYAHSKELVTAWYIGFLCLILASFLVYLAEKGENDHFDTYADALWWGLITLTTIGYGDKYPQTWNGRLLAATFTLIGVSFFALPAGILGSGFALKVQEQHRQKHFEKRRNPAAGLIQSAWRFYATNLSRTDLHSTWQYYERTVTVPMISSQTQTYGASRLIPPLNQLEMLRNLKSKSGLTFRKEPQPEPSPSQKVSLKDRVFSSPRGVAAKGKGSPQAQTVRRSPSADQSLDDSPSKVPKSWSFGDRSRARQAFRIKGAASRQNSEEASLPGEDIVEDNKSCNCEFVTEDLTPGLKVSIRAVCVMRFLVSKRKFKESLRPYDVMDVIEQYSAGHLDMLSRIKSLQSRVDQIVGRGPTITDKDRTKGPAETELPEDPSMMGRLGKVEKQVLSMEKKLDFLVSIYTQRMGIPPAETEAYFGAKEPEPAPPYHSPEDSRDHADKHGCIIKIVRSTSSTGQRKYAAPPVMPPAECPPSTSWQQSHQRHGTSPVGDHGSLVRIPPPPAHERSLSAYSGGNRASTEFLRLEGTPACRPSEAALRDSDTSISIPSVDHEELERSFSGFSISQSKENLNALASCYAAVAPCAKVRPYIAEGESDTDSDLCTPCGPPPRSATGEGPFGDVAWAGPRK

This assay concerns the target Potassium voltage-gated channel subfamily KQT member 2 (Rattus norvegicus) (UniProt O88943). Kind of assay: KCNQ2 channel blockers in CHO-K1 cells – cell-based, FluxOR thallium flux, B-score, primary screen (AID 2156). Particulars: 20 min, at 10 µM; hits give low values.
`O=C(Nc1ccc(OC(F)(F)F)cc1)c1ccc2c(c1)no[n+]2[O-]`: the B-score result was “inactive”.

On to `CN1/C(=c2/s/c(=C3/C(=O)N(c4ccccc4)NC3=Nc3ccccc3)n(C)c2=O)C(C)(C)c2ccccc21`, for which the B-score is -7.74 (active).

Turning to `CCOc1ccc(/C=C/C(=O)N(CC)CC(=O)NCc2cccs2)cc1OC`, the B-score entry was “inactive”.

With `Cc1ccc(S(=O)(=O)N2CCOCC2)cc1C(=O)NCc1ccc(F)cc1`, the B-score entry is “inactive”.

`CC(C)(C)N1CC(c2nc3ccccc3n2Cc2ccc(F)cc2)CC1=O` (configuration not stated): the B-score is -5.93 (active).

Take `Cc1cc(OCCCN2CCN(Cc3ccccc3)CC2)ccc1[N+](=O)[O-]`: the B-score result is “inactive”.

On to `CCN(CC)CCn1c2c(c(SCC(=O)Nc3nc4ccccc4s3)nc1=O)CCCC2`, for which the B-score was -0.49.

Turning to `Fc1cccc(Cl)c1CSc1ccc(-c2ccco2)nn1`, the B-score is -0.68.

Turning to `C=CCOc1ccc(/C=C/C(=O)OC(C)C(=O)Nc2ccc(NC(C)=O)cc2)cc1` (configuration not stated), the B-score entry was “inactive”.

For the compound `CCOc1ccc(C(CC(=O)O)NC(=O)Cc2ccccc2)cc1OC` (configuration not stated), the B-score is -0.84.

In the case of `Cc1cc(C)n2nc(C(=O)OC(C)C(=O)c3cc(C)c(C)cc3C)nc2n1` (configuration not stated), the B-score result was “inactive”.

Regarding `CC(=O)c1c(C)[nH]c(C(=O)N2CCN(S(=O)(=O)c3ccc(F)c(F)c3)CC2)c1C`, the B-score result is “inactive”.

Turning to `O=C(CN1C(=O)c2ccccc2C1=O)NCc1ccc(C(=O)O)cc1`, the B-score is -0.02.

Take `Nc1cccnc1Sc1ccccc1`: the B-score entry was “inactive”.

For `O=C(c1cccc(C(=O)N2CCN(c3ccc(F)cc3)CC2)c1)N1CCN(c2ccc(F)cc2)CC1`, the B-score was -6 (active).

On to `CC(Oc1ccc(F)cc1)C(=O)Nc1ccccc1C(=O)NC1CC1` (configuration not stated), for which the B-score was -1.68.

As for `O=C(CN1CCN(c2ccc(Cl)cc2)CC1)NCc1cccs1`, the B-score was -0.84.

On to `c1ccc(-c2nc(NCc3ccco3)c3ccccc3n2)cc1`, for which the B-score is -3.7.

For `CC(=O)CC(CC(=O)NC1CCCCC1)c1ccccc1` (configuration not stated), the B-score entry was “inactive”.

As to `COc1ccccc1C(=O)NC(CCSC)C(=O)NNC(=O)c1ccccc1C` (configuration not stated), the B-score result is “inactive”.

Regarding `COc1ccc(F)cc1S(=O)(=O)NCC(c1ccc2c(c1)OCO2)N1CCN(C)CC1` (configuration not stated), the B-score is -0.58.

With `Cc1cc(OCC(=O)Nc2c(C)n(C)n(-c3ccccc3)c2=O)ccc1[N+](=O)[O-]`, the B-score was -0.54.

Consider `COc1ccc(Cc2nnc(SCC(=O)N(c3ccccc3)C(C)C)n(N)c2=O)cc1`, for which the B-score is -2.15.

For `CC1(c2nnc(Cc3ccccc3)o2)CC(c2ccccc2F)=NO1` (configuration not stated), the B-score result was “inactive”.

For the compound `CC(C(=O)NCC1CCCCC1)N(C)Cc1cccc(Cl)c1` (configuration not stated), the B-score was -6.94 (active).

As to `COc1cc(/C=C/C(=O)N2CCc3ccccc3C2)cc(OC)c1OC`, the B-score result was “inactive”.

For the compound `COc1ccccc1NC(=O)c1cc(Cl)nc2ccccc12`, the B-score was -4.22.

Turning to `Nc1c(C(=O)Nc2ccc3c(c2)OCCO3)nnn1Cc1ccccc1`, the B-score was -0.47.

For the compound `CN1CCN(C(=O)C2=C[C@H](c3ccc4c(c3)OCO4)C[C@H](OCc3ccc(CO)cc3)O2)CC1`, the B-score is -0.01.

In the case of `CCc1noc(C)c1C(=O)Oc1ccc(N(C)S(=O)(=O)c2ccc(C)c(C)c2)cc1`, the B-score was -6.86 (active).

As to `O=C(C1=C[C@H](c2ccc(C(F)(F)F)cc2)C[C@H](OCc2ccc(CO)cc2)O1)N1CCN(Cc2ccccc2)CC1`, the B-score was -2.67.

For `CN1/C(=C\C(=O)c2oc3ccccc3c2N)C(C)(C)c2ccccc21`, the B-score is -0.16.

Turning to `COc1cc(Cl)ccc1OCc1cc(C(=O)N2CC[C@@H]3CCCC[C@H]3C2)no1`, the B-score is -3.02.

For the compound `COc1ccc(C(=O)N(Cc2ccccc2)c2ccc(C)cc2)cc1S(=O)(=O)N1CCOCC1`, the B-score is -0.58.

Regarding `COC(=O)c1ccc(N2CCOCC2)c(NC(=O)c2ccc(Br)o2)c1`, the B-score result is “inactive”.

As for `CN(C)CCCN1C(=O)CSC1c1ccc([N+](=O)[O-])cc1` (configuration not stated), the B-score was -0.19.

Take `COc1ccccc1CCNC(=O)CN1C(=O)NC2(CCCC2)C1=O`: the B-score entry is “inactive”.

Consider `Cc1ccc(C(=O)NC2CCCC(C)C2C)cc1S(=O)(=O)N1CCCCC1` (configuration not stated), for which the B-score was -3.09.

As for `CCN(C(=O)CSc1nnc(-c2ccc(OC(F)F)cc2)n1N)C1CCS(=O)(=O)C1` (configuration not stated), the B-score is -0.14.

As to `COc1ccc2sc(N(CCCN(C)C)C(=O)c3ccc(S(=O)(=O)N(C)C4CCCCC4)cc3)nc2c1`, the B-score entry is “inactive”.

With `COc1ccc(OC(C)C(=O)NCCc2nc3ccccc3[nH]2)cc1` (configuration not stated), the B-score result is “inactive”.

For the compound `COc1ccc(NS(=O)(=O)c2ccc(C)c(C(=O)NNC(=O)c3csc(N4CCOCC4)n3)c2)cc1`, the B-score was -0.78.

For the compound `CC(=O)Nc1ccc(NC(=O)CSc2nnnn2C2CCCCC2)cc1`, the B-score is -0.45.

For the compound `CC(OC(=O)CCCOc1ccccc1)C(=O)Nc1ccc(Cl)cn1` (configuration not stated), the B-score entry was “inactive”.

In the case of `COc1cccc(N2CC(NS(=O)(=O)c3cccs3)CC2=O)c1` (configuration not stated), the B-score entry was “inactive”.

In the case of `COC(OC)c1ccnc(SCc2ccccc2Cl)n1`, the B-score is -0.02.

Consider `Cc1sc2nc(SCC(N)=O)n(C)c(=O)c2c1C`, for which the B-score is -0.14.

Turning to `Cc1cccc(-c2nc(Nc3ccc(O)cc3)c3ccccc3n2)c1`, the B-score was -3.05.

As for `Cc1csc(=O)n1CC(=O)OCC(=O)N(CC(C)C)c1c(N)n(Cc2ccccc2)c(=O)[nH]c1=O`, the B-score entry was “inactive”.

Turning to `COc1ccccc1NS(=O)(=O)c1ccc(C(=O)N2CCN(c3ccccc3O)CC2)cc1`, the B-score result is “inactive”.

For the compound `COc1ccc(C(CNC(=O)COc2ccc([N+](=O)[O-])cc2)N2CCCCC2)cc1` (configuration not stated), the B-score was -0.69.

Turning to `CCOC(=O)c1c(NC(=O)C2(C)Cc3ccccc3C(=O)O2)sc2c1CCCC2` (configuration not stated), the B-score was -5.8 (active).

Consider `CCc1ccc(-c2nn(-c3ccccc3)cc2CSC(=N)N)cc1`, for which the B-score is -12.4 (active).

On to `COc1ccc(C)cc1NC(=O)C(OC(=O)c1cccc(S(=O)(=O)N(C)c2ccccc2)c1)c1ccccc1` (configuration not stated), for which the B-score was -7.07 (active).

Regarding `C=CC(COCc1ccccc1)N(Cc1ccccc1)S(=O)(=O)c1ccccc1Br` (configuration not stated), the B-score is -5.61 (active).

Turning to `CCOc1ccc(NC(=O)CN(C)C(=O)c2c(C)noc2C)cc1OCC`, the B-score is -0.82.

In the case of `Cc1ccc2nc(NC(=O)CSc3nc(=O)n(CCCN(C)C)c4c3CCC4)sc2c1`, the B-score result is “inactive”.

With `COc1ccc(-c2nc(N)ncc2-c2ccc(Cl)cc2)c(O)c1`, the B-score was -0.21.

On to `Cc1sc(NC(=O)c2ccc3ncsc3c2)c(C(N)=O)c1C`, for which the B-score entry is “inactive”.

Take `O=C(CNCCC1=CCCCC1)Nc1ccccc1N1CCCCCC1`: the B-score is -8.12 (active).

In the case of `CCOc1ccc(CN(Cc2ccco2)C(c2cccs2)c2nnnn2C(C)(C)C)cc1` (configuration not stated), the B-score was -6.35 (active).

Turning to `CCOC(=O)CSc1nc2c(sc(=S)n2CCc2ccccc2)c(=O)n1Cc1ccco1`, the B-score was -5.6 (active).
